Among all 1,900 compounds or so, about 85 (4%) were called active.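 How the source made its calls: active means mean PP5 inhibition over triplicate wells above about 9.5% taken from the earlier PP1 screen (limit read from the data); inactive means the rest.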 This excerpt belongs to a sample that is enriched for actives.

As usually defined, the inhibition is the drop in the measured response relative to a control, in per cent.

The target in this test is Serine/threonine-protein phosphatase 5 (Homo sapiens) (UniProt P53041). Put plainly: PP5 phosphatase inhibition by PP1 hits, confirmation, counter-screen for PP1 inhibitor project, biochemical, fluorescence, triplicate (AID 2360). As to conditions: purified PP5c, OMFP fluorescence; at 6.7 µM; active compounds read high.
Serine/threonine-protein phosphatase 5 (Homo sapiens), sequence (P53041 whole entry, looked up): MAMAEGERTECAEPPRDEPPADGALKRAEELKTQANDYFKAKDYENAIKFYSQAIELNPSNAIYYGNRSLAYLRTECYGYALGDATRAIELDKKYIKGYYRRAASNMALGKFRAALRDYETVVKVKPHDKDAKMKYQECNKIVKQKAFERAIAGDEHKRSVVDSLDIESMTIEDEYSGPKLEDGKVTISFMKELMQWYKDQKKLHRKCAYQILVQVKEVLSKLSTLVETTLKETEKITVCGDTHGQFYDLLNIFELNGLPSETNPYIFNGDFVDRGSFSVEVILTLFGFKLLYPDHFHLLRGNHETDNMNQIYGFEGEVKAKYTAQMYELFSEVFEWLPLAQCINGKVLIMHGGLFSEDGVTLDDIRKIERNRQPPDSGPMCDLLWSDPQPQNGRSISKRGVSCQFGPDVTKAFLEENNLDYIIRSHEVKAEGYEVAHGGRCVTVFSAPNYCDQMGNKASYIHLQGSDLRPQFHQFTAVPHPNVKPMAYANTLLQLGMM
Regarding `O=C(O)c1ccccc1NC(=O)C1C2CCC(O2)C1C(=O)O` (stereo not drawn), the inhibition was 17.6% (active).

For the molecule `CCOP(=O)(OCC)C(O)c1ccc(OC)cc1OC` (stereo not drawn), the inhibition was -3.76% (inactive).

Take `O=c1[nH]c(CN2CC=C(c3ccccc3)CC2)nc2scc(-c3cccs3)c12`: the inhibition is -3.01% (inactive).

Values taken from PubChem BioAssay AID2360 (The Scripps Research Institute Molecular Screening Center, 2010).
